High-throughput results deposited in PubChem by National Center for Advancing Translational Sciences (NCATS).
TDP1 inh – TDP1 (human) enzyme inhibition; AID 485290; Q9NUW8; Potency, µM (series often up to 130 µM), for inactives: at the top dose activity change, negative = inhibition, actives largely listed as inhibitors; 0.28% of 350,000 active; recombinant TDP1, AlphaScreen DNA substrate cleavage; active means well fitted curve in the direction sought with a large enough effect; inconclusive means small, poorly fitted or top-dose-only effect, or another doubt; inactive means no such curve, though single readings can be large; an effect the other way counts as inactive or inconclusive; further: on the % scale 0 is the no-effect control and ±100 the full control effect; nearly all actives have a fitted effect of over 40% in size
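Enzyme-compound mixtures sat 15 min at room temperature, followed by a 5 min reaction with 15 nM final substrate and 10 min with AlphaScreen beads. Recombinant human Tdp1 was used at 1 nM final.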
12-LOX inh – inhibitors of human 12S-lipoxygenase ALOX12; P18054; purified 12hLO, xylenol orange hydroperoxide absorbance; Potency, µM (series often up to 108 µM), without a hit: at the top dose activity change, negative = inhibition, hits mostly inhibitors; 1.1% of 580,000 active; AID 1671190; active means well fitted curve in the direction sought with a large enough effect; inconclusive means small, poorly fitted or top-dose-only effect, or another doubt; inactive means no such curve, though single readings can be large; an effect the other way counts as inactive or inconclusive; further: on the % scale 0 is the no-effect control and ±100 the full control effect
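Purified human 12hLO at 150 nM in 25 mM Hepes, 0.01% Triton X-100, pH 7.0, preincubated 15 min at room temperature with compound. Reaction started with 40 uM arachidonic acid, 30 min at room temperature. Hydroperoxide measured by Fe-xylenol orange, 573/405 nm absorbance ratio.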
Rango dissoc inh – inhibitors of RanGTP-induced Rango-importin beta complex dissociation; O95149+P62826; Biochemical FRET Rango-importin beta, RanGTP-induced dissociation; Potency, µM (top dose mostly 46.1 µM), for the others: top-dose activity change, negative = inhibition; 0.071% of 340,000 active; further: % of control where 0% means no effect; nearly all actives have a fitted effect of over 45% in size
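Rango/importin beta premix (0.1/0.25 uM final), PBS + 1 mM DTT + 0.02% Tween-20 + 0.1% BSA; cpd 5 min RT; FRET pre-read; + RanGTP-RCC1 (0.6 uM Ran, 2 mM GTP, 0.2 uM RCC1); 45 min RT; FRET post-read, ex 430, em 486/530 nm.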
PTAP TSG101 blk – blocks PTAP/TSG101 interaction to inhibit HIV-1 budding | 340,000 tested, under 10 active | Fluorescence polarization, FITC-PTAP peptide / Tsg101 binding | Potency, µM (top dose mostly 115 µM), for the others: at the top dose activity change, negative = inhibition, usual class: inhibitors | Q99816 | AID 493005; active means well fitted inhibition curve with a large enough effect in the main read-out, with a control signal flat, not every such curve was filed as active; inconclusive means small, poorly fitted or top-dose-only effect, or effect the other way, or a change in a side signal; inactive means no such curve, though single readings can be large or run the other way; further: % of control where 0% means no effect
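FP read-out: FITC-PTAP peptide, 50 nM final, binding Tsg101 binding domain, 10 uM final; 20 min, r.t.; 10 mM HEPES pH 7.5, 0.15 M NaCl, 0.01% Tween 20, 3 mM EDTA, 0.1 mM TCEP.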
Rango complex inh – Rango-importin beta binding inhibition; Q14974; Rango CFP/YFP FRET sensor + importin beta, 45 min; Potency, µM (highest dose often 92.2 µM), for inactives: at the highest dose inhibition of complex formation; 0.031% of 340,000 active;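 further: 0% = DMSO wells and 100% = buffer wells lacking importin beta; nearly all actives have a fitted effect of over 15% in size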
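Inhibition scored from the CFP 486 nm/YFP 530 nm FRET ratio 45 min after adding 0.125 microM importin beta to 50 nM Rango biosensor preincubated 5 min with compound (room temperature, PBS with DTT, Tween-20, BSA). No-importin wells as positive control.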
ClpP mod – qHTS Assay for Activators of ClpP; purified B. subtilis ClpP, FRET peptide cleavage, 20 min; Potency, µM (series often up to 57.5 µM), for the others: at the top dose activity change, negative = active; 1.9% of 340,000 active; AID 651965, 2013; active means well fitted falling curve with a large enough effect; inconclusive means small, poorly fitted or top-dose-only effect; inactive means no such curve, though single readings can be large or run the other way; further: the source files actives as falling curves though it sought activators and does not explain the sign; nearly all actives have a fitted effect of over 65% in size
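ClpP 10 microg/mL final, pH 8 Tris/KCl buffer with BSA, glycerol, Tween-20; compound pinned in; FRET-FV substrate; RT 20 min; Ex320/Em430; ΔFRET vs ADEP 5.8 microM, DMSO, no enzyme.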
The depositor's hits bear a star; u = inconclusive; x = no result given; [ ] = remark or other dose. The list is not random: actives were taken first. Their share in the collection is about 2.4%. Unless noted, the call rests on the fitted dose curve. Potency means the concentration at half of the fitted maximal effect.

SMILES	TDP1 inh	12-LOX inh	Rango dissoc inh	PTAP TSG101 blk	Rango complex inh	ClpP mod
O=C(c1ccncc1)N1CC2CCC(C1)N2Cc1ccccc1	x	12%[6.33 µM]	x	x	x	x
COc1cc2c(cc1Oc1cccc(N(C)C)c1)NC(=O)C21CCN(C(=O)C(C)C)CC1	x	3%[176 µM]	x	x	x	x
CCN(CC)c1ccc(CC2C(=O)N(C)C(=O)N(C)C2=O)cc1	0%	x	-12%	0%	u	8.9µM*
O=C(Cc1ccc(F)cc1)N1CCC2(CC1)NCc1ccccc1-n1ccnc12	x	9%	x	x	x	x
Cc1ccccc1-c1ccc2n(c1=O)C[C@H]1C[C@@H]2CN(S(=O)(=O)c2cccs2)C1	x	-29%[176 µM]	x	x	x	x
O=c1[nH]c(=S)n(CCC2=CCCCC2)c(O)c1/C=N/Nc1ccccc1	x	35µM*	-9%	7%	u	0%
CC(C)CN1CCNc2cc(-c3ccccc3)ncc2C1	x	-5%[176 µM]	x	x	x	x
Cc1ccc(NC(=O)CN2CCN(C(=O)Cc3c[nH]c4ccccc34)CC2)cc1	x	-4%	x	x	x	x
Cc1ccc(Cl)cc1N1CCN(C(=O)c2cn(CC(C)C)c(=O)c3c2c2ccccc2n3C)CC1	2%	-25%	x	x	x	13µM*
CCCCn1c(N)c(C(=O)NCc2cccs2)c2nc3ccccc3nc21	-5%	0%	u	-2%	u	25µM*
CSC[C@H](NC(=O)COc1cc2c(c3oc(=O)c(C)c(C)c13)CCC(C)(C)O2)C(=O)O	x	u	12%	-1%	0%	28µM*
O=C(Nc1ccccc1)N1C[C@@H]2C[C@H](C1)c1ccc(C3CCCCC3)c(=O)n1C2	x	13%[176 µM]	x	x	x	x
Cc1cc(C)cc(-n2c(=O)[nH]c3ccccc3c2=O)c1	6%	-24%	x	x	x	-24%
CCC1(CC)C(=N)N(C)C(=O)NC1=O	0%	-10%	-2%	0%	-1%	16µM*
CC(C)COc1ccc(Cc2c(O)[nH]c(=S)[nH]c2=O)cc1	x	8.9µM*	2%	-2%	5%	-1%
O=C1NC(=O)C(=Cc2ccc(Cl)cc2)C(=O)N1	x	40µM*	x	x	x	-2%
C[CH2][Hg][S]c1ccccc1C(=O)O	15%	5.6µM*	2%	-3%	1%	-1%
CCN(CC)CCSc1nc2ccccc2c(=O)n1-c1ccc(Cl)cc1	-3%[12.3 µM]	-21%	x	x	x	1%
C=CCn1c(O)c(Cc2ccc(OCC)cc2)c(=O)[nH]c1=O	x	-10%	45%	-6%	4%	x
Cc1cc(Cc2c(O)[nH]c(=S)[nH]c2=O)ccc1OC(C)C	4%	20µM*	-6%	-11%	0%	-1%
CCC(CC)c1cc([C@H]2CN3CC[C@H]2C[C@@H]3CNC(C)=O)nc(-c2ccncc2)n1	x	45%[176 µM]	x	x	x	x
Oc1ccc(/C=N/NP(=S)(c2ccccc2)c2ccccc2)cc1O	8%	32µM*	-15%	-9%	-6%	1%
CC(=O)N1CCC2(CC1)CC(=O)c1cc(OCC(=O)N3CCN(C)CC3)ccc1O2	3%	-13%	-4%	-2%	-5%	20µM*
CCCNC(=O)C(C)N1CC=C(c2c[nH]c3ccccc23)CC1 (configuration not stated)	x	-10%	x	x	x	x
COCCCn1c(N)c(C(=O)NCCC(C)C)c2nc3ccccc3nc21	u	0%	u	-3%	u	32µM*
SMILES	TDP1 inh	12-LOX inh	Rango dissoc inh	PTAP TSG101 blk	Rango complex inh	ClpP mod
Cc1ccsc1-c1nc(CSCC(=O)N2CCC3(CC2)OCCO3)c(C)o1	5%	6%	8%	-8%	0%	32µM*
O=C([C@H]1CN2CC[C@H]1C[C@@H]2Cn1cc(CO)nn1)N1CCOCC1	x	50%[176 µM]	x	x	x	x
O=C1NC(=O)C(=Cc2ccc3ccccc3c2)C(=O)N1	-3%	u	-13%	-4%	2%	4%
CCCCn1c(N)c(C(=O)OCCOC)c2nc3ccccc3nc21	x	0%	u	-2%	u	x
N#Cc1c(N)nc2c(c1-c1ccc(OCc3ccc(F)cc3)cc1)c(=O)nc1sccn12	x	37%	x	x	x	x
O=C1NC[C@H]2CN(C3CCC3)CCN12	x	28%[176 µM]	x	x	x	x
COc1ccc(NC(=O)N2[C@H]3CC[C@@H]2c2cnc(C)nc2C3)cc1F	x	22%	x	x	x	x
